Assay results taken from PubChem BioAssay (Tox21).
Values joined by “and” are separate entries in the source; they are usually repeats but may differ in a detail not shown here. Equal entries are not always repeated. Results filed as inconclusive are left out. Entries that show only a call come without a potency. The source holds several records for some structures; these can differ, active in one and inactive in another. Active and inactive are the calls of the source. Unless noted, calls follow the shape of the dose curve; as a rule, active = well fitted curve in the direction sought with a large enough effect in the repeat runs; inconclusive = weak or mixed curves; inactive = no such curve, though single readings can be large; an effect the other way counts as inactive or inconclusive.

Experiments:
[1] = qHTS assay to identify small molecule agonists of the estrogen receptor alpha (ER-alpha) signaling pathway in the presence of an antagonist - cell viability counter screen (AID 1259386);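 also: series mostly up to about 92 µM; cells exposed to compounds for 22 h at 37 °C before the viability read; nearly all actives have a fitted effect of over 30% in size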
In short: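 The test measures whether compounds kill ER-alpha reporter cells (VM7Luc4E2) under antagonist co-treatment (ICI-182,780, 10.0nM). Fluorescence from CellTiter-Fluor is read after a 22hr exposure.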

[2] = molecular target: Progesterone receptor (Homo sapiens) (UniProt P06401); test: qHTS assay to identify small molecule agonists of the progesterone receptor (PR) signaling pathway (AID 1346784; calls by dose curve; also: nearly all actives have a fitted effect of over 30% in size; also: potency is read from the fitted curve at half-maximal effect)
In short: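 Reporter assay, GripTite PR-UAS-bla HEK 293T cells: 16 hr exposure to DMSO-dissolved compounds at 37C, 5% CO2, in steroid-depleted (2% charcoal-stripped FBS) medium; beta-lactamase measured by FRET fluorescence.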

[3] = molecular target: Progesterone receptor (Homo sapiens) (UniProt P06401); test: qHTS assay to identify small molecule antagonists of the progesterone receptor (PR) signaling pathway (AID 1346795; active = well fitted inhibition curve with a large enough effect in the signal ratio in the repeat runs, not every such curve was filed as active; the % refers to the signal ratio; also: potency is read from the fitted curve at half-maximal effect)
In short: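 Stimulus R5020 at 1 nM final; cells HEK293T PR-UAS-bla; medium with 2% charcoal-stripped FBS; compound exposure 16 hr at 37C, 5% CO2; detection by FRET beta-lactamase substrate, 2 hr, room temperature.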

[4] = qHTS assay to identify small molecule agonists of the progesterone receptor (PR) signaling pathway - cell viability counter screen (AID 1346799; calls by dose curve; also: nearly all actives have a fitted effect of over 45% in size)
In short: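 Multiplexed viability read: CellTiter-Glo luminescence, 30 min RT, following LiveBLAzer FRET measurement on PR-UAS-bla HEK293T cells exposed to compounds 16 hr.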

[5] = qHTS assay to identify small molecule antagonists of the TGF-beta/Smad signaling pathway - cell viability counter screen (AID 1346824); also: nearly all actives have a fitted effect of over 50% in size
In short: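 SBE-bla HEK 293T cells, incubated overnight, then compound plus 0.25 ng/mL TGF-beta1 (stock added) for 5 hr at 37 C. Viability was read in the same wells by CellTiter-Glo luminescence after 30 min at room temperature.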

[6] = qHTS assay to identify small molecule agonists of the TGF-beta/Smad signaling pathway - cell viability counter screen (AID 1346829); also: top concentration of the series differs between compounds; nearly all actives have a fitted effect of over 45% in size
In short: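 Same-well cytotoxicity: CellTiter-Glo added after the 2 hr room-temperature beta-lactamase substrate step, luminescence measured 30 min later; cells had 5 hr of compound at 37 C.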

[7] = qHTS assay to identify small molecule agonists of the TGF-beta/Smad signaling pathway (AID 1346859; active = well fitted activation curve with a large enough effect in the signal ratio in the repeat runs, not every such curve was filed as active; the % refers to the signal ratio; also: series mostly up to about 77 µM)
In short: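 Screening used HEK 293T SBE-bla cells at 4,000/well. Test agents: 5 hr, 37 C. Detection: FRET substrate, 2 hr RT, then excitation 405 nm with emissions at 460 and 530 nm.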

[8] = molecular target: Thyrotropin-releasing hormone receptor (Homo sapiens) (UniProt P34981); test: qHTS assay to identify small molecule antagonists of the thyrotropin-releasing hormone receptor (TRHR) signaling pathway (AID 1346877; active = well fitted inhibition curve with a large enough effect in the repeat runs, not every such curve was filed as active; also: series mostly up to about 51 µM)
In short: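 Overnight-plated (18 h, 37 °C) HEK293 cells expressing TRHR were dye-loaded 2 h, treated with compound, then stimulated with TRH at 1 nM final. Fluorescence intensity was captured every second for 3 min.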

[9] = molecular target: Thyrotropin-releasing hormone receptor (Homo sapiens) (UniProt P34981); test: qHTS assay to identify small molecule agonists of the thyrotropin-releasing hormone receptor (TRHR) signaling pathway (AID 1346891; calls by dose curve; also: series mostly up to about 58 µM)
In short: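 Readout was intracellular calcium fluorescence in TRHR-Hek293 cells. Cells were incubated 18 h, dye-loaded 2 h at 37 °C, and treated with compound in agonist mode.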

[10] = Human pregnane X receptor (PXR) small molecule agonists, qHTS cell viability counter screen (AID 1346977); also: nearly all actives have a fitted effect of over 50% in size
In short: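 In each well, the PXR reporter HepG2 line was checked for viability: CellTiter-Fluor reagent added 23hr post-dosing, fluorescence read after 1hr incubation at 37C.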

[11] = Caspase-3/7 induction in HepG2 cells by small molecules, qHTS assay (AID 1346978); also: nearly all actives have a fitted effect of over 15% in size
In short: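 Wild-type HepG2 cells, 2,000/well, settled 5 hr at 37 C and 5% CO2, then compound-treated for 17 hr; caspase-3/7 activity read by luminescent Caspase-Glo 3/7 after 30 min at room temperature.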

[12] = Caspase-3/7 induction in CHO-K1 cells by small molecules, qHTS cell viability counter screen (AID 1346979); also: nearly all actives have a fitted effect of over 35% in size; also: potency is read from the fitted curve at half-maximal effect
In short: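 Following a 5hr settling period, CHO-K1 cells at 1,500 per well received DMSO-dissolved compounds. Cell viability was quantified 16hr later by CellTiter-Fluor fluorescence, measured after 1hr with reagent at 37C.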

[13] = Caspase-3/7 induction in CHO-K1 cells by small molecules, qHTS assay (AID 1346980); also: nearly all actives have a fitted effect of over 15% in size
In short: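 Wild-type CHO-K1 cells exposed to compounds for 17hr at 37 C, 5% CO2. Caspase-3/7 activity then measured by Caspase-Glo 3/7 luminescence after 30min at room temperature.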

[14] = Caspase-3/7 induction in HepG2 cells by small molecules, qHTS cell viability counter screen (AID 1346981); also: series mostly up to about 92 µM; nearly all actives have a fitted effect of over 30% in size
In short: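 Treatment of HepG2 cells with DMSO-delivered compounds ran 16 hr at 37 C following a 5-hr pre-incubation of 2,000 cells/well. CellTiter-Fluor fluorescence, read after 1 hr, served as the viability measure in a qHTS format.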

[15] = molecular target: Nuclear receptor subfamily 1 group I member 2 (Homo sapiens) (UniProt O75469); test: Human pregnane X receptor (PXR) small molecule agonists, qHTS assay (AID 1346982); also: nearly all actives have a fitted effect of over 35% in size; also: potency is read from the fitted curve at half-maximal effect
In short: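 Stable HepG2 line reporting PXR-mediated CYP3A4 expression via luciferase. Treatment: 24 hr with compounds in DMSO at 37 C. Detection: ONE-Glo luminescence.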

[16] = molecular target: Cytochrome P450 2D6 (Homo sapiens) (UniProt P10635); test: Cytochrome P450 Family 2 Subfamily D Member 6 (CYP2D6) small molecule antagonists: luciferase reporter qHTS assay (AID 1671196); also: nearly all actives have a fitted effect of over 50% in size; also: potency is read from the fitted curve at half-maximal effect
In short: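 Chemicals tested for interference with CYP2D6 activity; proluciferin substrate, NADPH regeneration, 1 h at room temperature, luminescent detection.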

[17] = qHTS assay to identify small molecule antagonists of the progesterone receptor (PR) signaling pathway - cell viability counter screen (AID 1346798); also: nearly all actives have a fitted effect of over 50% in size; also: potency is read from the fitted curve at half-maximal effect
In short: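 In the same plates used for the beta-lactamase readout, cell viability of compound- and R5020-treated PR-UAS-bla HEK293T cells (16 hr, 37C) was assessed by CellTiter-Glo luminescence.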

[18] = molecular target: Nuclear receptor subfamily 1 group I member 2 (Rattus norvegicus) (UniProt Q9R1A7); test: Rat pregnane X receptor (rPXR) activation by small molecules, qHTS assay (AID 1346983); conditions: rPXR luciferase reporter cells, One-Glo luminescence, 24 h; max activation: stronger effect = higher value; also: nearly all actives have a fitted effect of over 20% in size
In short: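 Cell-based rPXR activation assay: rPXR cells, 2,000 per well, rested 5hr at 37 C, then exposed to compounds in DMSO for 24 hr at 37 C. Luciferase activity read by One-Glo luminescence after 30 min at room temperature.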

[19] = molecular target: Nuclear receptor subfamily 1 group I member 2 (Homo sapiens) (UniProt O75469); test: CYP3A4 induction through human pregnane X receptor (PXR) by small molecules, qHTS assay (AID 1346984); also: nearly all actives have a fitted effect of over 40% in size
In short: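 After 24 h at 37C with compound, DPX-2 cells (HepG2, co-transfected PXR response element and CYP3A4 promoter-luciferase) got 3uM final P450-Glo Luciferin-IPA for 3 h; One-Glo luminescence followed.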

[20] = molecular target: Nuclear receptor subfamily 1 group I member 2 (Homo sapiens) (UniProt O75469); test: Human pregnane X receptor (PXR) activation by small molecules, qHTS assay (AID 1346985); also: nearly all actives have a fitted effect of over 40% in size
In short: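 DPX-2 cells (HepG2 co-transfected with a PXR response element and a CYP3A4-promoter luciferase construct) were seeded at 2,000 per well, rested 5 hr at 37C, then exposed to DMSO-dissolved compounds for 24 hr. Activation was read as luciferase luminescence.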

Sequence of Thyrotropin-releasing hormone receptor (Homo sapiens) (P34981 whole entry, looked up): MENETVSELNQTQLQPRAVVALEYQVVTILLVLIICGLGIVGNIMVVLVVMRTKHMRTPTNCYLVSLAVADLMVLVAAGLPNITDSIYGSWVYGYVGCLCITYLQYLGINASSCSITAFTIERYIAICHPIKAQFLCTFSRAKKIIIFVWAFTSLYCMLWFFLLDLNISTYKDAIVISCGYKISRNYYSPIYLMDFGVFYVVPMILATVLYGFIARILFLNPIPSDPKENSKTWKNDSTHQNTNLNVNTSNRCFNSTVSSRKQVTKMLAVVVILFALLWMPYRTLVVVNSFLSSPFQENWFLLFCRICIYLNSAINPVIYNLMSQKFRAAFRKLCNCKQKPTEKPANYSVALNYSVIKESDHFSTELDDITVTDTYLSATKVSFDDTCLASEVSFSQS
Sequence of Nuclear receptor subfamily 1 group I member 2 (Homo sapiens) (O75469 whole entry, looked up): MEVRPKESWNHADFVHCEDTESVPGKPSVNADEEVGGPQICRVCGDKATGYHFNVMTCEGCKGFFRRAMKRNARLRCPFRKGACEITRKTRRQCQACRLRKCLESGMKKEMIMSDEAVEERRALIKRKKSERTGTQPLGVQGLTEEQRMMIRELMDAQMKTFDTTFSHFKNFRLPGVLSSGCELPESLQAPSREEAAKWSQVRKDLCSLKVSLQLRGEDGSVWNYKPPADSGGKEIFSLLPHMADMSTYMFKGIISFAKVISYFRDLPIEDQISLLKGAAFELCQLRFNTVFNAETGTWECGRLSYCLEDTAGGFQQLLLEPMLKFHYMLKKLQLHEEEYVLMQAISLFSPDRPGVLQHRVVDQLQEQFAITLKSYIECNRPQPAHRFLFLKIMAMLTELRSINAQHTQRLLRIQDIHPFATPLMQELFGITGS
Sequence of Cytochrome P450 2D6 (Homo sapiens) (P10635 whole entry, looked up): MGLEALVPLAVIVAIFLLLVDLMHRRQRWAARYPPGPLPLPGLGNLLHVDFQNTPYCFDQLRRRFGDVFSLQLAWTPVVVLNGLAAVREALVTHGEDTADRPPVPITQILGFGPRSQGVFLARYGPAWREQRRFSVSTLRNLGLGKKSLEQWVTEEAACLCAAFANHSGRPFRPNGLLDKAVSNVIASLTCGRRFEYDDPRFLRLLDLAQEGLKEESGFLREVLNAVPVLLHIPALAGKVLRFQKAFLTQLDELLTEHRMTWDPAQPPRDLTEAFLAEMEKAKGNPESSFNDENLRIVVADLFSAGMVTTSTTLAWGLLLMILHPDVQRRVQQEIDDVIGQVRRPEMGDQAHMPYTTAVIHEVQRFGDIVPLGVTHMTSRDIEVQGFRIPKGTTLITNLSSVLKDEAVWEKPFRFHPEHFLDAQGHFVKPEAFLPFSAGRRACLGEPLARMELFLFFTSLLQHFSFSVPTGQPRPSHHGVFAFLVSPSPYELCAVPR
Sequence of Progesterone receptor (Homo sapiens) (P06401 whole entry, looked up): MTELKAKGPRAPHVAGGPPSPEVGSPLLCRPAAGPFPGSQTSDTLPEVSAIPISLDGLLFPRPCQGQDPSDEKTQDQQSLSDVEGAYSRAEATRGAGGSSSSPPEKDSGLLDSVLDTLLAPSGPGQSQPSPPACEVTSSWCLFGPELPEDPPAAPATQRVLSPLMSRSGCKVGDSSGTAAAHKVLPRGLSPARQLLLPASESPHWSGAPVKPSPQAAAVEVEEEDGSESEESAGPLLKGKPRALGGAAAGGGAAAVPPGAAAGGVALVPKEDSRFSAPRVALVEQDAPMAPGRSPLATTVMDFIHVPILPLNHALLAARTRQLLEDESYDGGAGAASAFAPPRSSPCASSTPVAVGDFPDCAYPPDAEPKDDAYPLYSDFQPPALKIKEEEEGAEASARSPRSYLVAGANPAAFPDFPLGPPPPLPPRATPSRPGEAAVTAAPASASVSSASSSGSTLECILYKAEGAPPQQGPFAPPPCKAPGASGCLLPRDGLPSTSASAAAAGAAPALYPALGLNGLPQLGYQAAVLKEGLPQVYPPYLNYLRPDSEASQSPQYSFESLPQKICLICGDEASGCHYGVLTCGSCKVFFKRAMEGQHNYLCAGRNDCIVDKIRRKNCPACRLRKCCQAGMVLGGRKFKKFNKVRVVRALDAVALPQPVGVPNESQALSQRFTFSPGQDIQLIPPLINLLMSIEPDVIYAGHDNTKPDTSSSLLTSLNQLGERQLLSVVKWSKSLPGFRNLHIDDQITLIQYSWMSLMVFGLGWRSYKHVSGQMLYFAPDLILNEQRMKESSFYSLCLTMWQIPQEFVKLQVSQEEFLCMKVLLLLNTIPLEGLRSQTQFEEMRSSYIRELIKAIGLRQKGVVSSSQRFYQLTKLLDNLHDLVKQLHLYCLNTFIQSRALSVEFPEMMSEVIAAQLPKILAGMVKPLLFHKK
Sequence of Nuclear receptor subfamily 1 group I member 2 (Rattus norvegicus) (Q9R1A7 whole entry, looked up): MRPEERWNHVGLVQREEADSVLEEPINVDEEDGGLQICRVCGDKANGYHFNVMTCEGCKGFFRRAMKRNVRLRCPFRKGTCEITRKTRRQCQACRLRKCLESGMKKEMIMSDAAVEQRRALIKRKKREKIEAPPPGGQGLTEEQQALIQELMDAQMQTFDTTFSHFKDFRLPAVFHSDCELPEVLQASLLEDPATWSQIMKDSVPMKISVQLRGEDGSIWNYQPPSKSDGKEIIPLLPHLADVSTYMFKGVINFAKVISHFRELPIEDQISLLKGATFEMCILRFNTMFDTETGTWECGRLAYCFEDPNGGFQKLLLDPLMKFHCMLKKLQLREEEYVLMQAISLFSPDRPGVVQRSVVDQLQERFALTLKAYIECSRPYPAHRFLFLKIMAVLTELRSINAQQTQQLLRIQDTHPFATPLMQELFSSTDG

Compound | Potency [1] | Potency [2] | Potency [3] | Potency [4] | Potency [5] | Potency [6] | outcome [7] | Potency [8] | Potency [9] | Potency [10] | Potency [11] | Potency [12] | Potency [13] | Potency [14] | Potency [15] | Potency [16] | Potency [17] | max activation [18] | Potency [19] | Potency [20]
CCCCCC1C(=O)CCC1CC(=O)OC (centres undefined) | inactive | inactive | inactive | inactive | inactive | inactive | inactive | inactive | inactive | inactive | inactive | inactive | inactive | inactive | inactive | inactive | – | – | – | –
CC(=O)OC(C)C | inactive | inactive | inactive | inactive | inactive | inactive | inactive | inactive | inactive | inactive | inactive | inactive | inactive | inactive | inactive | inactive | inactive | – | – | –
CC(C)(Oc1ccc(Cl)cc1)C(=O)O | inactive | inactive | inactive | inactive | – | inactive | inactive | – | – | inactive | inactive | inactive | inactive | inactive | inactive | – | inactive | – | – | –
COC(=O)CC(=O)OC | inactive | inactive | inactive | inactive | – | inactive | inactive | inactive | inactive | inactive | inactive | inactive | inactive | inactive | 56.7 µM (active) and inactive | inactive | inactive | – | – | –
COC(=O)c1ccc(C)cc1 | inactive | inactive | inactive | inactive | inactive | inactive | inactive | inactive | inactive | inactive | inactive | inactive | inactive | inactive | inactive | inactive | inactive | – | – | –
O=C(O)CCCC(=O)O | inactive | inactive | inactive | inactive | – | inactive | inactive | inactive | inactive | inactive | inactive | inactive | inactive | inactive | inactive | 22 µM (active) and inactive | inactive | – | – | –
CC/C(=C(/CC)c1ccc(O)cc1)c1ccc(O)cc1 | inactive | inactive | 12.2 µM (active) | inactive | inactive | inactive | inactive | inactive | inactive | inactive | inactive | 60.6 µM (active) and 61.1 µM (active) and 26.6 µM (active) | inactive | inactive | – | – | 60.6 µM (active) | 5.39% (inactive) | – | –
CN(C)C | inactive | inactive | inactive | inactive | inactive | inactive | inactive | – | – | inactive | inactive | inactive | inactive | inactive | inactive | inactive | inactive | – | – | –
CCCN1C=CN(C)C1 | inactive | inactive | inactive | inactive | inactive | inactive | inactive | – | – | inactive | inactive | inactive | inactive | inactive | inactive | inactive | inactive | – | – | –
CC(=O)[C@H]1CC[C@H]2[C@@H]3CC=C4C[C@@H](O)CC[C@]4(C)[C@H]3CC[C@]12C | inactive | 4.85 µM (active) | inactive | inactive | – | inactive | inactive | – | – | inactive | inactive | inactive | inactive | inactive | 24.3 µM (active) and 23.7 µM (active) | inactive | – | -3.68% (inactive) | inactive | inactive
CCCCCCOCCOCCO | inactive | inactive | inactive | inactive | inactive | inactive | inactive | – | – | inactive | inactive | inactive | inactive | inactive | – | – | – | – | – | –
Cc1ccc(C)c(O)c1 | inactive | – | inactive | inactive | inactive | inactive | inactive | inactive | inactive | inactive | inactive | inactive | inactive | inactive | inactive | inactive | inactive | – | – | –
C[N+](C)(C)CCO | inactive | inactive | inactive | inactive | – | inactive | inactive | – | – | inactive | inactive | inactive | inactive | inactive | inactive | inactive | – | – | – | –
CCO[Si](CCCNC(N)=O)(OCC)OCC | inactive | – | inactive | inactive | inactive | inactive | inactive | – | – | inactive | inactive | inactive | inactive | inactive | inactive | inactive | inactive | – | – | –
c1ccc2c(c1)ccc1cc3c(ccc4ccccc43)cc12 | inactive | inactive | inactive | inactive | inactive | inactive | inactive | inactive | inactive | inactive | inactive | inactive | inactive | inactive | 3.03 µM (active) and 1.71 µM (active) | inactive | – | – | – | –
Brc1nc2ccccc2s1 | inactive | – | inactive | inactive | inactive | inactive | inactive | inactive | inactive | inactive | inactive | inactive | inactive | inactive | 60.9 µM (active) | inactive | inactive | – | – | –
